PubChem BioAssay AID1159580 (chemical genetic matrix, 2015)
Several values for one entry are separate records, joined by “and”; a condition that tells them apart may be missing. Equal entries are not always repeated. Out of some 5,500 compounds screened, about 2,000 (36%) were called active. Inconclusive results (about 18%) are left out. No stated cut-off is given here; in the data, active means normalized growth mostly below about 0.91 (no sharp cut-off); inconclusive means no clear call, values can overlap the other calls; inactive means mostly above about 0.92. This is one part of the list.

Experiment: chemical genetic growth profiling, strain panel (AID 1159580);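 further: tested at 20 µM; growth read once vehicle control cultures reached saturation at 30 °C; 1 = growth at the plate median or of vehicle wells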
Conditions: S. cerevisiae deletion strains, growth OD

Measured: normalized growth

CCOC(=O)c1ccc(N)cc1
inactive: locus YAL021C, strain ccr4, stronger effect = lower value 1.03 | locus YAL026C, strain drs2, stronger effect = lower value 1 | locus YAL030W, strain snc1, stronger effect = lower value 1.01 | locus YBL061C, strain skt5, stronger effect = lower value 0.999 | locus YBR009C, strain hhf1, stronger effect = lower value 0.98 | locus YBR021W, strain FUR4, stronger effect = lower value 0.998 | locus YBR023C, strain chs3, stronger effect = lower value 1.03 | locus YBR171W, strain sec66, stronger effect = lower value 1.03 | locus YBR229C, strain ROT2, stronger effect = lower value 0.999 | locus YBR231C, strain swc5, stronger effect = lower value 1 | locus YBR279W, strain paf1, stronger effect = lower value 1 | locus YCL011C, strain gbp2, stronger effect = lower value 0.987 | locus YCL016C, strain dcc1, stronger effect = lower value 1.01 | locus YCL029C, strain bik1, stronger effect = lower value 0.993 | locus YCL061C, strain MRC1, stronger effect = lower value 1.01 | locus YCL069W, strain vba3, stronger effect = lower value 0.993 | locus YCR088W, strain abp1, stronger effect = lower value 1.01 | locus YDL005C, strain med2, stronger effect = lower value 1.01 | locus YDL035C, strain GPR1, stronger effect = lower value 1.01 | locus YDL040C, strain nat1, stronger effect = lower value 1.01 | locus YDL074C, strain BRE1, stronger effect = lower value 0.994 | locus YDL101C, strain DUN1, stronger effect = lower value 0.993 | locus YDL185W, strain tfp1, stronger effect = lower value 0.994 | locus YDL192W, strain arf1, stronger effect = lower value 1.01 | locus YDR001C, strain nth1, stronger effect = lower value 0.999 | locus YDR069C, strain doa4, stronger effect = lower value 1.04 | locus YDR101C, strain arx1, stronger effect = lower value 1.01 | locus YDR137W, strain rgp1, stronger effect = lower value 1.01 | locus YDR150W, strain NUM1, stronger effect = lower value 0.993 | locus YDR159W, strain sac3, stronger effect = lower value 1 | locus YDR162C, strain NBP2, stronger effect = lower value 0.999 | locus YDR195W, strain ref2 1.09 | locus YDR297W, strain sur2, stronger effect = lower value 1.01 | locus YDR318W, strain mcm21, stronger effect = lower value 0.994 | locus YDR334W, strain swr1, stronger effect = lower value 1.02 | locus YDR335W, strain msn5, stronger effect = lower value 1.02 | locus YDR388W, stronger effect = lower value 0.989 | locus YDR392W, strain spt3, stronger effect = lower value 0.941 | locus YDR502C, strain sam2, stronger effect = lower value 0.987 | locus YEL003W, strain gim4, stronger effect = lower value 1.02 | locus YEL037C, strain rad23, stronger effect = lower value 1.01 | locus YEL061C, strain CIN8 (second series), stronger effect = lower value 1.04 | locus YEL061C, strain CIN8, stronger effect = lower value 1.01 | locus YER015W, strain faa2, stronger effect = lower value 1.01 | locus YER016W, strain bim1, stronger effect = lower value 0.972 | locus YER110C, stronger effect = lower value 0.995 | locus YER111C, strain swi4, stronger effect = lower value 1 | locus YER155C, strain BEM2 (second series), stronger effect = lower value 0.952 | locus YER155C, strain BEM2, stronger effect = lower value 1.01 | locus YER167W, strain BCK2, stronger effect = lower value 1 | locus YFR010W, strain ubp6, stronger effect = lower value 1.02 | locus YGL078C, strain dbp3, stronger effect = lower value 0.996 | locus YGL086W, strain mad1, stronger effect = lower value 0.993 | locus YGL167C, strain pmr1, stronger effect = lower value 1.03 | locus YGL173C, strain kem1, stronger effect = lower value 0.998 | locus YGL227W, strain vid30, stronger effect = lower value 1.02 | locus YGL240W, strain doc1, stronger effect = lower value 0.996 | locus YGL248W, strain PDE1, stronger effect = lower value 0.997 | locus YGL253W, strain hxk2, stronger effect = lower value 1.01 | locus YGR135W, strain pre9, stronger effect = lower value 0.99 | locus YGR252W, strain gcn5, stronger effect = lower value 0.959 | locus YHR013C, strain ard1, stronger effect = lower value 1.04 | locus YHR027C, strain rpn1, stronger effect = lower value 1.01 | locus YHR030C, strain SLT2, stronger effect = lower value 1.01 and 1.02 | locus YHR079C, strain IRE1 (second series), stronger effect = lower value 0.994 | locus YHR079C, strain IRE1, stronger effect = lower value 0.993 | locus YHR094C, strain hxt1, stronger effect = lower value 0.984 | locus YHR129C, strain ARP1, stronger effect = lower value 1 | locus YHR142W, strain chs7, stronger effect = lower value 0.963 | locus YHR200W, strain rpn10, stronger effect = lower value 0.989 | locus YIL066C, strain RNR3, stronger effect = lower value 1.02 | locus YIL073C, strain SPO22, stronger effect = lower value 0.943 | locus YIL125W, strain kgd1, stronger effect = lower value 0.991 | locus YIR030C, strain dcg1, stronger effect = lower value 0.997 | locus YJL092W, strain hpr5, stronger effect = lower value 1.02 | locus YJL095W, strain BCK1 (second series), stronger effect = lower value 1.01 | locus YJL095W, strain BCK1, stronger effect = lower value 0.995 and 0.999 | locus YJL115W, strain asf1, stronger effect = lower value 1.02 | locus YJL129C, strain trk1, stronger effect = lower value 1.04 | locus YJL134W, strain LCB3, stronger effect = lower value 1 | locus YJL154C, strain vps35, stronger effect = lower value 1.01 | locus YJL164C, strain tpk1, stronger effect = lower value 0.982 | locus YJL166W, strain qcr8, stronger effect = lower value 1.01 | locus YJL168C, strain set2, stronger effect = lower value 0.992 | locus YJL187C, strain SWE1 (second series), stronger effect = lower value 0.985 | locus YJR043C, strain POL32, stronger effect = lower value 1.02 | locus YJR066W, strain TOR1, stronger effect = lower value 0.966 | locus YKL009W, strain mrt4, stronger effect = lower value 0.976 | locus YKL068W, stronger effect = lower value 0.993 | locus YKL085W, strain MDH1 (second series), stronger effect = lower value 0.996 | locus YKL085W, strain MDH1, stronger effect = lower value 0.996 | locus YKL160W, strain elf1, stronger effect = lower value 1.02 | locus YKL190W, strain CNB1, stronger effect = lower value 0.988 | locus YKR001C, strain vps1, stronger effect = lower value 0.987 | locus YKR091W, strain srl3, stronger effect = lower value 1.01 | locus YLL001W, strain dnm1, stronger effect = lower value 1.01 | locus YLL026W, stronger effect = lower value 1.02 | locus YLL041C, strain sdh2, stronger effect = lower value 1.02 | locus YLR027C, strain aat2, stronger effect = lower value 1 | locus YLR039C, strain RIC1, stronger effect = lower value 1.01 | locus YLR058C, strain SHM2, stronger effect = lower value 0.999 | locus YLR102C, strain apc9, stronger effect = lower value 0.989 | locus YLR113W, strain HOG1, stronger effect = lower value 0.979 | locus YLR221C, strain rsa3, stronger effect = lower value 1.01 | locus YLR258W, strain gsy2, stronger effect = lower value 0.998 | locus YLR262C, strain YPT6 (second series), stronger effect = lower value 1.03 | locus YLR262C, strain YPT6, stronger effect = lower value 0.988 | locus YLR268W, strain sec22, stronger effect = lower value 0.991 | locus YLR320W, strain mms22, stronger effect = lower value 0.978 | locus YLR330W, strain CHS5, stronger effect = lower value 1.01 | locus YLR342W, strain FKS1 (second series), stronger effect = lower value 1.03 | locus YLR342W, strain FKS1, stronger effect = lower value 1 | locus YLR357W, strain rsc2, stronger effect = lower value 1.05 | locus YLR370C, strain arc18, stronger effect = lower value 1.01 | locus YLR371W, strain rom2, stronger effect = lower value 0.994 | locus YLR384C, strain iki3, stronger effect = lower value 1.02 | locus YLR418C, strain cdc73, stronger effect = lower value 0.988 | locus YML016C, strain PPZ1, stronger effect = lower value 1 | locus YML032C, strain rad52, stronger effect = lower value 0.995 | locus YML120C, strain ndi1, stronger effect = lower value 1.02 | locus YML124C, strain tub3, stronger effect = lower value 0.992 | locus YMR058W, strain fet3, stronger effect = lower value 1.03 | locus YMR078C, strain ctf18, stronger effect = lower value 0.998 | locus YMR125W, strain sto1, stronger effect = lower value 1.01 | locus YMR129W, stronger effect = lower value 1.01 | locus YMR205C, strain PFK2, stronger effect = lower value 1.01 | locus YMR223W, strain ubp8, stronger effect = lower value 0.997 | locus YMR231W, strain pep5, stronger effect = lower value 1.01 | locus YMR263W, strain SAP30, stronger effect = lower value 1 | locus YMR307W, strain GAS1, stronger effect = lower value 1.09 | locus YNL067W, strain RPL9B, stronger effect = lower value 0.975 | locus YNL071W, strain lat1, stronger effect = lower value 0.983 | locus YNL183C, strain NPR1, stronger effect = lower value 0.949 | locus YNL209W, strain ssb2, stronger effect = lower value 0.993 | locus YNL233W, strain BNI4, stronger effect = lower value 1.01 | locus YNL248C, strain rpa49, stronger effect = lower value 1 | locus YNL250W, strain rad50, stronger effect = lower value 0.983 | locus YNL271C, strain bni1, stronger effect = lower value 0.993 | locus YNL298W, strain CLA4, stronger effect = lower value 1.01 | locus YNL307C, strain MCK1, stronger effect = lower value 0.986 | locus YNL322C, strain KRE1 (second series), stronger effect = lower value 1.01 | locus YNR049C, strain mso1, stronger effect = lower value 1.02 | locus YNR052C, strain pop2, stronger effect = lower value 0.987 | locus YOL006C, strain TOP1, stronger effect = lower value 1.03 | locus YOL012C, strain htz1 0.986 | locus YOL147C, strain pex11, stronger effect = lower value 0.993 | locus YOR001W, strain rrp6, stronger effect = lower value 1.02 | locus YOR061W, strain CKA2, stronger effect = lower value 0.996 | locus YOR069W, strain VPS5, stronger effect = lower value 0.998 | locus YOR070C, strain gyp1, stronger effect = lower value 0.989 | locus YOR080W, strain dia2, stronger effect = lower value 1.03 | locus YOR083W, strain WHI5, stronger effect = lower value 1.01 | locus YOR106W, strain vam3, stronger effect = lower value 1.02 | locus YOR136W, strain idh2, stronger effect = lower value 0.98 | locus YOR144C, strain elg1, stronger effect = lower value 0.997 | locus YOR184W, strain ser1, stronger effect = lower value 0.991 | locus YOR231W, strain MKK1, stronger effect = lower value 0.989 | locus YOR265W, strain rbl2, stronger effect = lower value 1.01 | locus YOR270C, strain vph1, stronger effect = lower value 0.973 | locus YOR290C, strain snf2, stronger effect = lower value 0.988 | locus YOR316C, strain cot1, stronger effect = lower value 0.989 | locus YPL051W, strain arl3, stronger effect = lower value 1.02 | locus YPL055C, strain LGE1, stronger effect = lower value 1 | locus YPL078C, strain atp4, stronger effect = lower value 1.03 | locus YPL106C, strain sse1, stronger effect = lower value 0.946 | locus YPL240C, strain hsp82, stronger effect = lower value 1.02 | locus YPL241C, strain CIN2, stronger effect = lower value 1 | locus YPL256C, strain CLN2, stronger effect = lower value 0.983 | locus YPR119W, strain clb2, stronger effect = lower value 0.99 | locus YPR141C, strain kar3, stronger effect = lower value 0.999 | locus YPR163C, strain tif3, stronger effect = lower value 1 | locus YPR167C, strain met16, stronger effect = lower value 0.996 | strain wtn01, stronger effect = lower value 0.997
